Source: PubChem
TDP1 cell noCPT: qHTS for Inhibitors of human tyrosyl-DNA phosphodiesterase 1 (TDP1): qHTS in cells in absence of CPT | DT40 Tdp1-/- hTDP1 cells, no CPT, ATP luminescence, 48 h | Potency, µM (series often up to 46.2 µM), for inactives: at the highest dose activity change, negative = growth inhibition, actives largely listed as inhibitors | 420,000 compounds, 15% hits | AID 686978, 2013; also: potency is read from the fitted curve at half-maximal effect; % is scaled to controls: 0 for no effect and ±100 for the full control effect; nearly all actives have a fitted effect of over 55% in size
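Readout: luminescence from CellTiter-Glo after 30 min in the dark at RT. Cells: DT40 Tdp1-/- with stable hTDP1, 400/well. Exposure: compounds alone, ≥48 hr, 37 °C.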
IL-1B inflam inh: inflammasome signaling inhibition, IL-1 beta readout | THP-1 LPS/ATP IL-1B secretion, AlphaLISA, 16 h; active compounds read low | activity change, % at 57.5 µM | 360,000 compounds, 4.7% hits; in the data active = activity change below about -50%; inconclusive = mostly about -30% to -49%; also: % is scaled to controls: 0 for no effect and ±100 for the full control effect
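THP-1 cells pretreated 1 hr with compounds (up to 57.5 uM final), then stimulated with LPS (250 ng/mL final) plus ATP (1.25 mM final); secreted IL-1B measured by AlphaLISA after 16 hr, decreased signal indicating inhibition.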
Chronic BCR inh: blocks chronic active B-cell receptor signaling; ABC-DLBCL IkBa-CBG/CBR reporter, luminescence ratio, 4 h; Potency, µM (doses to about 46.1 µM), for inactives: at the highest dose activity change, negative = inhibition, most hits filed as inhibitors; 340,000 compounds, 0.05% hits; active = well fitted inhibition curve with a large enough effect in the signal ratio, with a control signal flat, not every such curve was filed as active; inconclusive = small, poorly fitted or top-dose-only effect, or effect the other way, or a change in a side signal; the % refers to the signal ratio;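 also: potency is read from the fitted curve at half-maximal effect; plate controls were basal doxycycline-induced cells for no effect and cells given 10 µM MG132 for full effect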
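Concentration-response series (up to 46 uM) were applied to TMD8 dual-reporter cells for 4 h at 37C with doxycycline. Green/red ratio, after filter-overlap correction, defined %Activity; red signal alone was normalised to basal cells and zero luminescence.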
MCF10A rereplic: DNA re-replication induction in MCF 10a cells. MCF 10A DNA re-replication, Hoechst nuclear intensity, 48 h. Potency, µM (top dose mostly 46.1 µM), for the others: at the highest dose activity, positive = re-replication, most hits filed as activators. 350,000 compounds, 2.9% hits. AID 624296; also: potency is read from the fitted curve at half-maximal effect; % of control where 0% means no effect; nearly all actives have a fitted effect of over 50% in size
TDP1 cell CPT: growth inhibition of DT40 Tdp1-/-;hTDP1 cells with camptothecin (screen for TDP1 inhibitors) | 420,000 compounds, 12% hits | Potency, µM (titrated, usually from 46.2 µM), for the others: at the top dose activity change, negative = growth inhibition, most hits filed as inhibitors | chicken DT40 Tdp1-/-;hTDP1 cells + 20 nM CPT, ATP luminescence, 48 h | AID 686979; also: potency is read from the fitted curve at half-maximal effect; % is scaled to controls: 0 for no effect and ±100 for the full control effect; nearly all actives have a fitted effect of over 55% in size
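Chicken DT40 Tdp1-/- cells stably complemented with human TDP1 were seeded at 400 cells/well in medium containing 20 nM camptothecin, exposed to pin-transferred compounds, and grown at 37 °C for at least 48 hr. Viability was read as ATP luminescence.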
SW480 rerep: induces DNA re-replication in SW480 colon adenocarcinoma cells; Potency, µM (highest dose often 46.1 µM), inactives show at the top dose re-replication activation, most hits filed as activators; 340,000 compounds, 1.8% hits; SW480 DNA re-replication, Hoechst DNA content imaging, 48 h; also: potency is read from the fitted curve at half-maximal effect; % of control where 0% means no effect; nearly all actives have a fitted effect of over 55% in size
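Quantitative HTS format with DMSO vehicle controls; 48 hr drug incubation at 37 C, then 40 min Hoechst staining and scanning imager measurement at 405 nm excitation.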
* marks the source's active call; other numbers are inactive results. Compounds with a hit are over-represented: about 19% of the library has one in this group of screens. Unless noted, calls follow the shape of the dose curve; as a rule, active = well fitted curve in the direction sought with a large enough effect; inconclusive = small, poorly fitted or top-dose-only effect, or another doubt; inactive = no such curve, though single readings can be large; an effect the other way counts as inactive or inconclusive.

Screening NC(=O)NCC(N)C(=O)O (configuration not stated) returned TDP1 cell noCPT -5% and TDP1 cell CPT 1%.
`COc1cc(CNC2CCCCCCC2)cc(Cl)c1OC` gave TDP1 cell noCPT inconclusive, IL-1B inflam inh -80*, Chronic BCR inh 2%, MCF10A rereplic 15%, TDP1 cell CPT inconclusive and SW480 rerep inconclusive.
For CC(Oc1ccc(F)cc1)C(=O)NCC1(N(C)C)CCCCC1 (configuration not stated) the results were TDP1 cell noCPT 1% and TDP1 cell CPT -3%.
`Cc1cc(NC(=O)c2cc(-c3ccccn3)nc3ccccc23)no1` gave TDP1 cell noCPT -21%, IL-1B inflam inh 5, Chronic BCR inh 17%, MCF10A rereplic 17%, TDP1 cell CPT -7% and SW480 rerep 5%.
CC(OC(=O)c1ccc2c(=O)n3c(nc2c1)CCC3)C(=O)NC1CCCCC1C (configuration not stated) was read as TDP1 cell noCPT -18%, IL-1B inflam inh 7, Chronic BCR inh 2%, MCF10A rereplic 12%, TDP1 cell CPT -15% and SW480 rerep -1%.
For Cc1ccc(Cn2c(SCC(=O)NCc3ccccc3Cl)nc3ccsc3c2=O)cc1 the results were TDP1 cell noCPT 21µM*, Chronic BCR inh 2% and TDP1 cell CPT inconclusive.
`O=[N+]([O-])c1ccc(NN=Cc2ccc(O)cc2O)nc1` gave TDP1 cell noCPT 5.8µM*, IL-1B inflam inh 88, MCF10A rereplic inconclusive, TDP1 cell CPT 3.3µM* and SW480 rerep inconclusive.
For CC1(C)Cc2ccccc2C(COc2ccccc2)=N1 the results were TDP1 cell noCPT inconclusive, IL-1B inflam inh -73*, Chronic BCR inh -6%, MCF10A rereplic inconclusive, TDP1 cell CPT inconclusive and SW480 rerep 8%.
For CNC(=O)c1cc2c(=O)n3cccc(C)c3nc2n(C(C)C)c1=N the results were TDP1 cell noCPT inconclusive, IL-1B inflam inh 4, Chronic BCR inh 3%, MCF10A rereplic 3.7µM*, TDP1 cell CPT inconclusive and SW480 rerep inconclusive.
O=C(NC(=S)Nc1nc2ccccc2s1)c1cccs1 was read as TDP1 cell noCPT 18µM*, IL-1B inflam inh 21, Chronic BCR inh 12%, MCF10A rereplic 11%, TDP1 cell CPT 16µM* and SW480 rerep -12%.
CN(CC(=O)Nc1ccc(OC(F)(F)F)cc1)C(=O)Cc1cccs1 was read as TDP1 cell noCPT inconclusive, IL-1B inflam inh 16, Chronic BCR inh -3%, MCF10A rereplic -1%, TDP1 cell CPT inconclusive and SW480 rerep 6%.
For Cc1cccc(-c2noc(CCC(=O)NCc3ccco3)n2)c1 the results were TDP1 cell noCPT -16%, IL-1B inflam inh 2, Chronic BCR inh inconclusive, MCF10A rereplic -7%, TDP1 cell CPT inconclusive and SW480 rerep -11%.
Screening CCOc1ccccc1C(=O)NC(C(=O)OCC(=O)NNC(=O)c1cccs1)C(C)C (configuration not stated) returned TDP1 cell noCPT -27%, IL-1B inflam inh 22 and TDP1 cell CPT -8%.
Screening Cc1c(CCC(=O)NCc2ccc(F)cc2)c(=O)oc2cc(O)ccc12 returned TDP1 cell noCPT -20% and TDP1 cell CPT -5%.
For CC1=NOC(=O)/C1=C/c1ccc(O)c(Br)c1 the results were TDP1 cell noCPT inconclusive, IL-1B inflam inh -19, Chronic BCR inh -9%, MCF10A rereplic inconclusive, TDP1 cell CPT 11% and SW480 rerep -3%.
For OC[C@@H]1CN(Cc2cccc(C(F)(F)F)c2)C[C@H](n2cnc3c(NC4CC4)ncnc32)O1 the results were TDP1 cell noCPT inconclusive, IL-1B inflam inh 7 and TDP1 cell CPT inconclusive.
For CCOc1cccc(N(C(=O)Cc2cccs2)C(C(=O)NC2CCCCC2)c2cccn2C)c1 (configuration not stated) the results were TDP1 cell noCPT 16µM*, IL-1B inflam inh -1, Chronic BCR inh -1%, MCF10A rereplic -6%, TDP1 cell CPT 16µM* and SW480 rerep -5%.
For CC(C)NS(=O)(=O)c1ccc(NC(=O)C(C)OC(=O)C2CCC2)cc1 (configuration not stated) the results were TDP1 cell noCPT -22%, IL-1B inflam inh 16, Chronic BCR inh -2%, MCF10A rereplic 1%, TDP1 cell CPT -2% and SW480 rerep -5%.
`CCOC(=O)c1nc(S(C)(=O)=O)ncc1N1CCOCC1` gave TDP1 cell noCPT -7%, IL-1B inflam inh 5, Chronic BCR inh -2%, MCF10A rereplic -1%, TDP1 cell CPT 0% and SW480 rerep 0%.
Screening CN(C(=O)Cc1c(C(=O)O)n(C)c2ccccc12)c1ccc(F)cc1 returned TDP1 cell noCPT 4%, IL-1B inflam inh 39, Chronic BCR inh 0%, MCF10A rereplic -1%, TDP1 cell CPT 5% and SW480 rerep -2%.
Screening Cc1ccc(S(=O)(=O)/N=C(\N)Nc2nc(C)c3cc(C)ccc3n2)cc1 returned TDP1 cell noCPT inconclusive, IL-1B inflam inh -11, Chronic BCR inh inconclusive, MCF10A rereplic 19%, TDP1 cell CPT inconclusive and SW480 rerep 12%.
`O=C(CCSCc1ccccc1F)N1CCN(c2ccc(F)cc2)CC1` gave TDP1 cell noCPT 26µM*, Chronic BCR inh 0% and TDP1 cell CPT inconclusive.
Screening c1ccc(-n2cnc3cc(NCc4cccs4)ccc32)cc1 returned TDP1 cell noCPT inconclusive, IL-1B inflam inh -28, Chronic BCR inh inconclusive, MCF10A rereplic inconclusive, TDP1 cell CPT -20% and SW480 rerep 13µM*.
`Cc1ccc(-c2nnc(CSc3nc4cc5c(cc4cc3C)OCO5)o2)cc1` gave TDP1 cell noCPT 21µM*, IL-1B inflam inh -4, Chronic BCR inh 3%, MCF10A rereplic inconclusive, TDP1 cell CPT inconclusive and SW480 rerep -1%.
Screening COc1cc2c(cc1NC(=O)c1cccc(Br)c1)CCCC2 returned TDP1 cell noCPT 16µM*, IL-1B inflam inh 0, Chronic BCR inh inconclusive, MCF10A rereplic 14%, TDP1 cell CPT inconclusive and SW480 rerep 10%.
`Nc1c(C(=O)c2ccccc2)sc(Nc2ccccc2)c1S(=O)(=O)c1ccccc1` gave TDP1 cell noCPT inconclusive, IL-1B inflam inh -3, Chronic BCR inh 2%, MCF10A rereplic inconclusive, TDP1 cell CPT inconclusive and SW480 rerep 20%.
